Measured values as given in PubChem BioAssay (NCI).
This is part of a sample that, as a whole, favours compounds with a hit. Of some 83,000 tested, about 20% had one in any assay.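 The test compound was applied at a single concentration to cells in 96-well plates for 48 hours, and percent growth was recorded.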 Active and inactive are the calls of the source.

Each molecule was assayed on NCI-H226 lung (assay: NCI-60 one-dose screen, 48 h (100 = growth as untreated, 0 = no growth, -100 = all killed)). Settings: 10 µM unless noted.
Procedure: Growth inhibition of the NCI-H226 human Non-Small Cell Lung tumor cell line is measured as a screen for anti-cancer activity. Cells are grown in 96 well plates and exposed to the test compound for 48 hours. Compounds are tested at a single concentration, which is 10^-5 M for most compounds. The reported endpoint is percent growth (GI% or GIPRCNT), where numbers from 0 - 100% represent growth inhibition, and numbers from -100% - 0 represent cell death. For example, a value of 40 represents 60% growth inhibition. A value of 0 means no net growth occurred over the course of the experiment. A value of -40 indicates 40% of cells at the beginning of the experiment died by the end of the experiment. A value of -100 means all cells are dead at the end of the experiment.
NCI-60 Human Tumor Cell Lines Screen was performed using the standard one-dose NCI protocol, which is described in more detail at https://dtp.cancer.gov/discovery_development/nci-60/default.htm.
Compounds with GIPRCNT values below 10 were considered active. Activity score was based on GIPRCNT using the following formula: […]
Score is 0 for GIPRCNT values of 100 or above, 50 for GIPRCNT values of 0, and 100 for GIPRCNT values of -100.

SMILES | growth
CS(=O)(=O)c1ccc(C(=O)N/N=C/c2ccc3c(c2)OCO3)cc1 | 91.1% (inactive)
c1ccc2oc(-c3cnc4nonc4n3)cc2c1 | 92.1% (inactive)
C=C1C(=O)O[C@H]2[C@H]1CC/C(COC(=O)NCc1ccc(Cn3c(=O)sn(CCCl)c3=O)cc1)=C\CC[C@@]1(C)O[C@@H]21 | 79.8% (inactive)
CC(C)CCSc1nc(-c2ccc(F)cc2)c(C#N)c(N2CCN(C)CC2)n1 | 96.8% (inactive)
C#CCNc1nc(NCCNC(=O)CCl)nc(N(C)CCCCc2ccccc2)n1 | 71% (inactive)
O=S1(=O)NCCCN1CCNc1nccc(-c2c(-c3cccc(O)c3)nc3sccn23)n1 | 84.9% (inactive)
COc1cc(OC)cc(-c2ccc(-c3ccc(C(=N)N)s3)s2)c1 | -65.3% (active)
CCN(CC)CCCCCCCCNc1c2ccc(Cl)cc2nc2ccc(OC)cc12 | -21.4% (active)
O=C(CSc1nc2c(n1Nc1ccccc1)-c1ccccc1SC2)Nc1nccs1 | 93.6% (inactive)
CC(C)[C@@H]1C=C2CC[C@H]3[C@](C)(CN)CCC[C@]3(C)[C@H]2CC1 | 98.7% (inactive)
CCOC(=O)CCN(CCC(=O)OCC)c1ccccc1 | 98.4% (inactive)
CC(C)OC1OC(OC(C)C)C(OC(C)C)OC1OC(C)C (stereo not given) | 99.9% (inactive)
COc1cnc2c(c1)C(=O)c1c-2n(CCCNC(C)C)c(=O)c2cc(Cl)ccc12 | 25.5% (inactive)
CCOC(=O)c1ccc(NC(=O)CSC(N)=O)cc1 | 116% (inactive)
CN1C2CCC1/C(=C\c1ccc(F)cc1)C(=O)/C2=C/c1ccc(F)cc1 | 55.6% (inactive)
COc1ccc(-c2conc2-n2nc(-c3ccccc3)nc2-c2ccccc2)cc1 | 89.7% (inactive)
CN(C)CCCn1c(=O)c2cc([N+](=O)[O-])ccc2c2cnc3[nH]ccc3c21 | 44.3% (inactive)
CN1C(=O)NC(Cc2c[nH]c3c(Cl)cccc23)C1=O (stereo not given) | 93.8% (inactive)
CCOc1cc(/C=N\NC(=O)C[N+](C)(C)C)ccc1O | 97.5% (inactive)
COC(=O)c1ccc2c(c1)nc(-c1ccc(Cl)cc1)n2-c1cc(C(C)(C)C)[nH]n1 | 94.3% (inactive)

SMILES | growth
CC(C)c1nc2ccccc2n1CC(=O)N/N=C/c1cccc(O)c1 | 105% (inactive)
Oc1ccc(-c2nnc3c4[nH]ccc4ncn23)cc1 | 100% (inactive)
CC1=C(O)C(=O)CC1 | 100% (inactive)
CSc1nc(N)c2[nH]c(-c3cc4ccccc4[nH]c3=O)nc2n1 | 105% (inactive)
Cc1ccc(OC2=C(C#N)C(=N)N3C(=NN2)Sc2c(C)ccc(C)c23)cc1 | 93.4% (inactive)
CCOC(=O)C1C(=O)C=C(c2ccccc2)CC1c1sc(N(C)Cc2ccccc2)nc1Cl (stereo not given) | 85.8% (inactive)
COc1ccc(C2c3cccn3-c3ccccc3N2C(C)=O)cc1 (stereo not given) | 97.3% (inactive)
COc1ccc2nc3ccccc3c(NCc3ccc(Cl)cc3)c2c1 | 48.8% (inactive)
COc1ccc(-c2nc3c(c(-c4ccc(Cl)cc4)nn3-c3ccccc3)c(-c3ccc(O)cc3)c2C#N)cc1 | 70.6% (inactive)
COc1ccc(/C(C)=N/NC(=O)c2ccc(S(C)(=O)=O)cc2)cc1OC | 95.5% (inactive)
Cc1nn(-c2ccccc2)c2nc3c(nc12)C1=NCCN1C(c1ccc(Cl)cc1)N3 (stereo not given) | 86.2% (inactive)
COc1ccc(-c2cc(C(=O)Nc3ccc(C)cc3)nc3[nH]c(=O)sc23)cc1 | 80.1% (inactive)
CN1C2CCC1/C(=C\c1ccc(Cl)cc1)C(=O)/C2=C/c1ccc(Cl)cc1 | 73.8% (inactive)
Cc1ccc2c(C)c3c(ccc4ccccc43)c[n+]2c1 | 83.7% (inactive)
CSc1ccc(/C=C2\C=C(CC(=O)NCc3ccc(C(=O)c4ccccc4)cc3)c3cc(F)ccc32)cc1 | -40.8% (active)
CCCCOC(=O)c1cc(O)c(O)c(O)c1 | 96.7% (inactive)
C=C[C@H]1CCC/C=C/[C@@H]2C[C@H](O)C[C@H]2[C@H](O)/C=C/C(=O)O1 | 3.22% (active)
COc1cccc(N2CCN(c3ncnc4cc[nH]c34)CC2)c1 | 55.1% (inactive)
N=c1nc(N2CCCCC2)cc(N)n1O | 92.7% (inactive)
CCN(CC)Cc1cc(Nc2ccnc3ccc(OC)cc23)ccc1O | 56.4% (inactive)
